# Laboratory results from PubChem BioAssay AID449739 (Vanderbilt High Throughput Screening Facility, 2010).
# Among all 100,000 compounds or so, about 4,200 (4.2%) were called active.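 How the source made its calls: active means single-dose well whose peak fluorescence ratio is a statistical outlier from its plate by either plate-standardised score or position-corrected B-score; inactive means the rest.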 Many of the other results were omitted from the sample, so actives are more common in it than they were.
# Molecular target: Voltage-dependent T-type calcium channel subunit alpha-1H (Homo sapiens) (UniProt O95180)
# Experiment: Cav3.2 calcium influx blockers – cell-based, Fluo-4 calcium fluorescence, FDSS, MLSMR library, primary screen (AID 449739)
# Conditions: Cav3.2-expressing cells, at 10 µM, stronger effect = lower value
# Sequence of Voltage-dependent T-type calcium channel subunit alpha-1H (Homo sapiens) (O95180 whole entry, looked up): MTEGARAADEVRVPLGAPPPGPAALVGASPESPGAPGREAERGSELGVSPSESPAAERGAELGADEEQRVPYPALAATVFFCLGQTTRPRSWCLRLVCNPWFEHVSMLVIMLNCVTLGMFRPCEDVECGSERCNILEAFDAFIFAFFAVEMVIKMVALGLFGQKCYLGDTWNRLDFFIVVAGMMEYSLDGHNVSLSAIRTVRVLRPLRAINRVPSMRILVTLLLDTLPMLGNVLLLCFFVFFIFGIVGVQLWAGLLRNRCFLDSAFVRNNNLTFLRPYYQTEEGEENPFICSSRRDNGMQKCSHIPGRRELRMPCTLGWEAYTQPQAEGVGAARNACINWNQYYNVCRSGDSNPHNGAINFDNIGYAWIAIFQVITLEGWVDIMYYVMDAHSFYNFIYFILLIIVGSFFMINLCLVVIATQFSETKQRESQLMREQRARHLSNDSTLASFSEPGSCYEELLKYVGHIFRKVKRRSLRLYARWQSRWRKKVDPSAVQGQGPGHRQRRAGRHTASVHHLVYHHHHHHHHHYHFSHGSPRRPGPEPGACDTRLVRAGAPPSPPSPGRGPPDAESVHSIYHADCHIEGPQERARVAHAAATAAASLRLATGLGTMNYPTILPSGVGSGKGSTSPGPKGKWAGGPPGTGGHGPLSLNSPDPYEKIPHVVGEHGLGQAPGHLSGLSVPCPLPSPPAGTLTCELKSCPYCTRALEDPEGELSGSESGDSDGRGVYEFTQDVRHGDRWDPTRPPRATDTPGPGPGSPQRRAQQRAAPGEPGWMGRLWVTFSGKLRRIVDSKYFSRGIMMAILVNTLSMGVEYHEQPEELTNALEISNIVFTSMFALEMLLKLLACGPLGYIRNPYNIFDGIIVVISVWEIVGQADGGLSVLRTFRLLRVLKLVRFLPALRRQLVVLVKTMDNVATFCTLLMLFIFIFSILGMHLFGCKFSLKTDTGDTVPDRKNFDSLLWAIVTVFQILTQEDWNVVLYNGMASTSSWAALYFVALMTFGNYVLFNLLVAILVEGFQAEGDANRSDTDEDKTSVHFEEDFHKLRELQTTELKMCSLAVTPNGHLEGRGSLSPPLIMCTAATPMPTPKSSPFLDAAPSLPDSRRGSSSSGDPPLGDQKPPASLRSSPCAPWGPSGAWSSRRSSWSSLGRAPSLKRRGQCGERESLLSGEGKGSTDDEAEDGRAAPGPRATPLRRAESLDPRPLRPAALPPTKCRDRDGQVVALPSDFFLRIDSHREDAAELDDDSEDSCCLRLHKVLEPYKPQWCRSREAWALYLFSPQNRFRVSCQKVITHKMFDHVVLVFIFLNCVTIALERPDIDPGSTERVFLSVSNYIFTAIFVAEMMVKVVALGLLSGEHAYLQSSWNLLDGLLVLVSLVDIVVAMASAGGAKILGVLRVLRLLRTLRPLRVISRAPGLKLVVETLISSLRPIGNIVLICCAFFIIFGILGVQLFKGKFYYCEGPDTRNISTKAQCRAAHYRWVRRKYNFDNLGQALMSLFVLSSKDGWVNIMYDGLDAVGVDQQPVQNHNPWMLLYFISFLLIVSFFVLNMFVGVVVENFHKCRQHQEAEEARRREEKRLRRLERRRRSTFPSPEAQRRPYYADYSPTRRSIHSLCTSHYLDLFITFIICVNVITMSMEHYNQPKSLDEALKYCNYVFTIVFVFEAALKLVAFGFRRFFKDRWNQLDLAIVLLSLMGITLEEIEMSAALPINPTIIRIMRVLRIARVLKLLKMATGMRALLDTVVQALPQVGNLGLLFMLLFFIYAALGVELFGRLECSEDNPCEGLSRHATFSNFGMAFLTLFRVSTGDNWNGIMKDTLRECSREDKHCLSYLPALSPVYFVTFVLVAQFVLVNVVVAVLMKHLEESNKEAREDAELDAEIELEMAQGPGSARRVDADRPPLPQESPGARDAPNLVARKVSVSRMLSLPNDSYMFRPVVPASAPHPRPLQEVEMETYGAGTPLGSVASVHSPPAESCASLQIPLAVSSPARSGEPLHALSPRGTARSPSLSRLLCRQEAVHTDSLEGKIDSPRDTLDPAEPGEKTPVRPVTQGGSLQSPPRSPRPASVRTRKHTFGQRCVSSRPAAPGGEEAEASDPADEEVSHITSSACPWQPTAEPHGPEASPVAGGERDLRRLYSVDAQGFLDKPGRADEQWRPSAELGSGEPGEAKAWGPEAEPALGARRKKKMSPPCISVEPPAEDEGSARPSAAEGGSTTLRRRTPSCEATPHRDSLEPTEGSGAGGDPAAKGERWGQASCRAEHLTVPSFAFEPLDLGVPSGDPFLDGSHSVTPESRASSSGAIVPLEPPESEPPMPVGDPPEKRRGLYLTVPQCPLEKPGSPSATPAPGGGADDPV
row,SMILES,B-score
1,COc1ccc(OCC(=O)NN2Cc3ccccc3C2=N)cc1,0.0596 (inactive)
2,CCOc1[nH]n(-c2ccc(Cl)cc2)c(=O)c1C=Nc1ccc(O)cc1,-0.0117 (inactive)
3,C#CCOCCOCCOCCNc1nc(N2CCN(C(=O)[C@H](CCC(=O)O)n3cc(C(N)CO)nn3)CC2)nc(N2CCN(C(=O)[C@H](Cc3ccc(O)cc3)n3cc(C(N)[C@H](C)CC)nn3)CC2)n1 (stereo partly specified),-0.353 (inactive)
4,CCOC(=O)CSc1nc2c(sc(=S)n2CCc2ccccc2)c(=O)n1Cc1ccco1,-3.99 (inactive)
5,COc1ccc(-n2c(Cc3cccn3C)nnc2SCC(=O)Nc2cc(C)cc(C)c2)cc1,-8.52 (active)
6,CCOC(=O)C[C@H]1c2ccc(C(F)(F)F)cc2S(=O)(=O)N1c1ccccc1,-2.6 (inactive)
7,COc1ccc(C2/C=C\CN(S(=O)(=O)c3cccs3)CC(=O)N2Cc2ccc(F)cc2)cc1 (stereo unspecified),-1.93 (inactive)
8,Cc1ccccc1CS(=O)(=O)CC1(O)CCN(C(=O)c2cccc(C(F)(F)F)c2)CC1,0.394 (inactive)
9,Cc1nnc(NC(=O)Nc2ccc(Cl)c(Cl)c2)s1,-0.569 (inactive)
10,FC(F)(F)c1cccc(NC(=S)Nc2cccc(Cl)c2)c1,-7.17 (active)
11,O=C1CC2(CCCC2)Oc2ccc(Cl)cc21,-0.0281 (inactive)
12,Cc1cc2nnc(SCC(=O)N3CCN(c4ccccc4)CC3)n2c(N)n1,0.355 (inactive)
13,Cc1ccc(C2(c3ccc(C)cc3)NC(=O)N(Cc3c(C)noc3C)C2=O)cc1,-6.31 (active)
14,O=C(CSCc1ccc(Cl)cc1)N1CCN(Cc2ccc3c(c2)OCO3)CC1,-5.77 (active)
15,Cc1cccc(C)c1NC(=O)CSc1nnc(-c2ccccc2)n1Cc1ccc2c(c1)OCO2,-6.18 (active)
16,O=C(Cn1nnc(-c2ccc(CN3CCOCC3)cc2)n1)NC1CCCCC1,-0.444 (inactive)
17,CCOc1cccc(C(=O)Nc2cnn(Cc3ccccc3)c2)c1,-0.985 (inactive)
18,CNC(=O)c1[nH]cnc1C(=O)N[C@@H](CC(C)C)C(=O)OCc1ccccc1,-0.016 (inactive)
19,COC(=O)CCCC1=CC2=CC(=O)C(C)(OC(=O)c3cccs3)C(=O)C2=CN1c1cccc(C#N)c1 (stereo unspecified),0.181 (inactive)
20,COC(=O)CN1C(C)=Nc2ccc(Br)cc2C1c1ccccc1 (stereo unspecified),-0.737 (inactive)
21,O=C(c1cccc(F)c1)N1CCN(c2ccc([N+](=O)[O-])c(N3CCCCC3)c2)CC1,-2.45 (inactive)
22,CCCCOC(=O)Cn1c(=O)n(CC(=O)OCCCC)c2cc(C)ccc21,-8.75 (active)
23,O=C(Nc1ccc(-c2csc(Nc3cccc(C(F)(F)F)c3)n2)cc1)c1cccc(C(F)(F)F)c1,0.00365 (inactive)

row,SMILES,B-score
1,COc1cccc(/C=N/NC(=O)C(=O)N2CCCC2)c1,1.2 (inactive)
2,O=C(C1=C[C@H](c2coc3ccccc3c2=O)C[C@H](OCc2ccc(CO)cc2)O1)N1CCOCC1,0.0258 (inactive)
3,O=C(NCc1ccccc1)C1=C[C@H](C2CC2)C[C@H](OCc2ccc(CO)cc2)O1,-0.049 (inactive)
4,C=C(C)Cn1c(C)cc(C)c(S(=O)(=O)c2ccccc2C)c1=O,-4.84 (active)
5,COc1ccc(C(=O)CN2C(=O)NC(C)(c3ccc(C)cc3)C2=O)cc1OC (stereo unspecified),-0.586 (inactive)
6,C=CCn1c(COc2ccccc2)nnc1SCC(=O)NCC(=O)OCC,0.062 (inactive)
7,Cc1ccccc1CSCCNC(=O)c1ccc(N(C)S(=O)(=O)c2ccccc2)cc1,-5.82 (active)
8,CCCSc1nc2c(c(=O)[nH]c(=O)n2C)n1CCc1ccccc1,-0.0804 (inactive)
9,Cc1ccc2c(c1)-c1c(ssc1=S)C(C)(C)N2C(=O)CN1C(=O)c2ccccc2C1=O,-1.31 (inactive)
10,NC1=NC[C@@H](Cc2ccc(O)cc2)N1CC1CCCCC1,0.0175 (inactive)
11,C=CCn1c(SCc2c(C(=O)OC)sc(N)c2C(=O)OC)nnc1-c1ccc(Cl)cc1,-3.5 (active)
12,COC(=O)c1sccc1NC(=O)CSc1ccccc1NS(=O)(=O)c1cc(Cl)ccc1Cl,-4.82 (active)
13,O=C(CN1CCOCC1)Nc1ccccc1,-0.393 (inactive)
14,CC(Sc1nc2ccccc2c(=O)n1Cc1ccco1)C(=O)c1ccccc1 (stereo unspecified),-4.25 (active)
15,CNC(=O)CN1C(=O)c2ccccc2S1(=O)=O,0.319 (inactive)
16,C(=N/N1CCN(c2ccccc2)CC1)/c1cccs1,0.219 (inactive)
17,CC(C)(C)[C@H]1C=C(C(=O)NCc2ccccc2)O[C@@H](OCc2ccc(CO)cc2)C1,-0.683 (inactive)
18,O=[N+]([O-])c1ccccc1NCc1ccc(Cl)cc1,-0.134 (inactive)
19,Cc1cc(C(=O)OCC(=O)NCc2ccco2)c(C)n1-c1ccccc1,-4.45 (active)
20,Cn1cc([N+](=O)[O-])c(C(=O)Nc2ccc3c(c2)OCCO3)n1,0.353 (inactive)
21,O=C(NCc1ccccc1)c1onc(CSc2ccncc2)c1C(=O)NCc1ccccc1,-0.591 (inactive)
22,CCn1c(COc2ccc(OC)cc2)nnc1SCC(=O)Nc1cc(OC)ccc1OC,-0.694 (inactive)
23,Cc1nn(CC(=O)Nc2nc3ccccc3s2)c(C)c1[N+](=O)[O-],-1.65 (inactive)

row,SMILES,B-score
1,COCCNC(=O)c1onc(CSc2cccc(C)c2)c1C(=O)O,1.46 (inactive)
2,CC(C)(C)n1nc(Cc2cccc3ccccc23)c(C#N)c1N,-1.32 (inactive)
3,N#Cc1ccc(-c2ccc(Cl)cc2)nc1Oc1ccc(F)cc1,-0.421 (inactive)
4,N=c1c2c(-c3ccccc3)c(-c3ccccc3)oc2ncn1Cc1ccco1,-2.43 (inactive)
5,C/C=C(\C)C(=O)N1CC2(CC(c3cccc(NC(=O)CCCCC)c3)=NO2)C[C@@H]1C(N)=O (stereo partly specified),-0.0964 (inactive)
6,CSc1nsc(SC)c1NC(=O)OC1CCCCC1,-4.23 (active)
7,CC1CCN(CC(=O)c2c[nH]c3ccccc23)CC1,-0.109 (inactive)
8,Clc1ccc(-c2nnc(-c3ccccc3)nc2N2CCSCC2)cc1,-2.83 (inactive)
9,Cc1nc(SCC(=O)c2ccccc2)c([N+](=O)[O-])[nH]1,0.184 (inactive)
10,COc1ccc2c(c1)SC(C)CC2=O (stereo unspecified),-0.0138 (inactive)
11,COc1ccc(Cl)cc1NC(=O)CN(C)C(=O)CNC(=O)C12CC3CC(CC(C3)C1)C2,-3.51 (active)
12,CC(=O)Nc1ccccc1C(=O)C(=O)Nc1ccc(F)cc1,0.288 (inactive)
13,Cc1ccccc1NC(=O)Cc1nnc(SCC(=O)N2CCN(c3ccccc3)CC2)n1C,0.445 (inactive)
14,Cc1c(C(=O)OC(C)C)sc(NC(=O)c2cccnc2)c1C#N,-2.15 (inactive)
15,Cc1nn(C)c(Oc2ccccc2)c1CCNS(=O)(=O)c1ccc(F)cc1,-1.06 (inactive)
16,CC1(c2nnc(-c3ccncc3)o2)CC(c2cccnc2)=NO1 (stereo unspecified),0.534 (inactive)
17,COc1cc([C@H](Cc2ccccc2)NC(C)=O)oc(=O)c1,-0.786 (inactive)
18,NC(=O)N1CCCC1C(=O)Nc1ccc(Cl)c(Cl)c1 (stereo unspecified),-0.377 (inactive)
19,CC(C)=CC(=O)Nc1nnc(-c2ccc(F)cc2)s1,0.294 (inactive)
20,CCOc1ccc(C(=O)NC2CCN(C(=O)Nc3ccccc3OC)CC2)cc1,1.41 (inactive)
21,COc1ccc(Br)cc1/C=N/n1c(C)nnc1C,0.564 (inactive)
22,O=C(CC1N=C2c3ccccc3N=C(SCc3ccccc3Cl)N2C1=O)NCc1ccco1 (stereo unspecified),-4.98 (active)
23,N=c1c2c(-c3ccccc3)c(-c3ccccc3)n(Cc3ccccc3)c2ncn1CCCO,-7.3 (active)

row,SMILES,B-score
1,O=C(Nc1ccc(Cl)cc1)N1CCc2[nH]c3ccccc3c2C1,-6.38 (active)
2,c1ccc(-c2nnc(SCc3nc4ccccc4[nH]3)o2)cc1,-1.58 (inactive)
3,COc1cccc(-c2cc(C(=O)N/N=C/c3ccc(OC)c(COC(C)=O)c3)c3ccccc3n2)c1,-0.321 (inactive)
4,CC(=O)NC(Cc1c[nH]c2ccccc12)C(=O)O (stereo unspecified),1.52 (inactive)
5,Cc1noc(C)c1S(=O)(=O)N(CC(=O)Nc1ccc2c(c1)OCCO2)c1ccc(C(C)C)cc1,-2.62 (inactive)
6,COCCNC(=O)Cn1cc(C(=O)c2cccs2)c2ccccc21,0.167 (inactive)
7,O=c1cc(-c2ccccc2)[nH]c2cc(F)ccc12,-1.92 (inactive)
8,Cn1c(SCC(=O)N2CCCc3ccccc32)nc2ccccc2c1=O,-2.58 (inactive)
9,ONC(=Nc1ccc(Cl)cc1)c1ccccc1Cl,-1.41 (inactive)
10,CCO[C@@H]1OC(C(N)=O)=C[C@H](c2ccc(Br)cc2)[C@H]1CCCO,0.335 (inactive)
11,O=C(CN1CCN(c2ncc(C(F)(F)F)cc2Cl)CC1)Nc1ccc2c(c1)OCO2,-1.4 (inactive)
12,COc1ccc(Cl)cc1NC(=O)c1oc(C)nc1C,-0.339 (inactive)
13,Cn1c(Cc2cccc3ccccc23)nnc1SCC(=O)N1CCN(c2cccc(Cl)c2)CC1,-6.61 (active)
14,Cc1ccc(Nc2nc(-c3sc(NC(=O)c4ccccc4)nc3C)cs2)cc1,-0.00441 (inactive)
15,CC(Cc1cccs1)NC(=O)NC1CCCCC1 (stereo unspecified),-2.2 (inactive)
16,Cc1nn(C(=O)c2ccoc2C)c(N)c1-c1ccccc1,-1.25 (inactive)
17,O=C(CN1CCN(c2ccccn2)CC1)NC1CCCCC1,0.646 (inactive)
18,COC(C/C=C/C(=O)[C@@H](C)OCc1ccccc1)OC,-1.65 (inactive)
19,CC1(C)Cc2ccccc2-c2nc(CN3CCOCC3)[nH]c(=O)c21,-0.167 (inactive)
20,O=C(c1ccccc1)c1cccn1CC(=O)N1CCN(c2ccc(F)cc2)CC1,-6.62 (active)
21,O=C(c1cccs1)N1CCN(Cc2ccc3c(c2)OCO3)CC1,0.274 (inactive)
22,CC1(C)S[C@@H]2[C@H](NC(=O)COc3ccccc3)C(=O)N2C1C(=O)OCc1ccccc1 (stereo partly specified),-1.43 (inactive)
